According to PubChem BioAssay:
The source made the active and inactive calls. Unless noted, no rule for the calls is given here.

Assays:
[1] = system: Wnt5a (protein binding on small-molecule microarray); experiment: small molecules binding Wnt5a protein – biophysical, small-molecule microarray, 635/667 nm fluorescence, primary screen (AID 1142); conditions: 635 nm fluorescence, higher = more signal;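 also: fluorescence read at 667 nm with signal to noise per printed feature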
[2] = ATP-based viability of Huh7 replicon cells – cell-based, CellTiter-Glo luminescence, basal, 48 h, cytotoxicity control for HCV replication inhibitor project, primary screen (AID 1143); conditions: higher = more signal, called active from +8 up or from −8 down;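 also: Huh7 hepatoma cells carrying a hepatitis C replication reporter with no stimulus; test concentration not given here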
[3] = Pseudomonas biofilm growth suppression – PAO1 strain, BacTiter-Glo luminescence, LB-PBS, primary screen (AID 1144); conditions: P. aeruginosa PAO1 biofilm, 12 h, higher = more signal
[4] = basal CRE-LacZ reporter activity in PC12 – cell-based, unstimulated, primary screen (AID 1145); conditions: no forskolin, luminescence, 4.5 h, higher = more signal, called active from +8 up or from −8 down
[5] = forskolin-driven CRE-LacZ activity in PC12 – cell-based, CRE-LacZ reporter, forskolin-stimulated, primary screen (AID 1146); conditions: luminescence, 4.5 h, higher = more signal, called active from +8 up or from −8 down;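 also: PC12 cells with 6xCRE LacZ reporter stimulated by forskolin 10 µM; beta-galactosidase reporter signal reflecting CREB driven transcription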
[6] = target: Streptavidin (Streptomyces avidinii) (UniProt P22629); experiment: compounds binding control protein streptavidin – biophysical, small-molecule microarray, 635/667 nm fluorescence, artefact control for SMM compound annotation, primary screen (AID 1147); conditions: higher = more signal;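 also: signal reflects streptavidin binding to arrayed compounds as a control protein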
Streptavidin (Streptomyces avidinii), sequence (P22629 whole entry, looked up): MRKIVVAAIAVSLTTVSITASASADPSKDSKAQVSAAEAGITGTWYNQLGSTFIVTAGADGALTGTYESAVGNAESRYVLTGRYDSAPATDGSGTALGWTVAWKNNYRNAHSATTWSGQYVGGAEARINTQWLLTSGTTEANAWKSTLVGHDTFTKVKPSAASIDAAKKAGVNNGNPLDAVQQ

[7] = probe aInhba binding on compound microarray – biochemical, small-molecule microarray, 635/667 nm fluorescence, primary screen (AID 1148); conditions: higher = more signal;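 also: score merges 667nm spot fluorescence with signal-to-noise for antibody binding to printed compounds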
Torsin-1A (Homo sapiens) [8] = target: Torsin-1A (Homo sapiens) (UniProt O14656); experiment: TOR1A wild-type binding on microarray – cell lysate, small-molecule microarray, lysate, 635/667 nm, primary screen (AID 1149); conditions: COS7 hTOR1A-WT lysate, 635 nm fluorescence, higher = more signal
Torsin-1A (Homo sapiens), sequence (O14656 whole entry, looked up): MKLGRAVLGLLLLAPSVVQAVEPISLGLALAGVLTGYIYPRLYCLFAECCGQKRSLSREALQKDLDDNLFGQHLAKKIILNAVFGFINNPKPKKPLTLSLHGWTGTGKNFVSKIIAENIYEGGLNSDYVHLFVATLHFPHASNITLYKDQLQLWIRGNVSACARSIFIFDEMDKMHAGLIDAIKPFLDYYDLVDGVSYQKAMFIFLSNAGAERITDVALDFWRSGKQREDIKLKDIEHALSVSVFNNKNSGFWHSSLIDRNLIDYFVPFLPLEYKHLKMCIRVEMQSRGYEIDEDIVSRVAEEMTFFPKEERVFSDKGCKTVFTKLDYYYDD

Torsin-1A (Homo sapiens) [9] = target: Torsin-1A (Homo sapiens) (UniProt O14656); experiment: torsin A mutant lysate binding on microarrays – cell lysate, small-molecule microarray, COS7 lysate, 635/667 nm fluorescence, primary screen (AID 1150); conditions: COS7 hTOR1A mutant lysate, 635 nm fluorescence, higher = more signal;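 also: score pools 667 nm emission and signal to noise measuring lysate protein binding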
[10] = system: Sonic hedgehog protein (Shh); experiment: Sonic hedgehog microarray binding compounds – biochemical, small-molecule microarray, 635/667 nm fluorescence, primary screen (AID 1151); conditions: 635 nm fluorescence, higher = more signal;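 also: Shh protein binding to compounds spotted on small-molecule microarray slides; score combines spot fluorescence intensity with signal-to-noise across triplicate slides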
[11] = optical density shifts of acrAB sulA E. coli – strain DRC41, OD650, 48 h, E. coli filamentation inducer project, primary screen (AID 1152); conditions: higher = more signal, called active from +8 up or from −8 down;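 also: E. coli MC1000 strain DRC41 lacking acrAB efflux pump and sulA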
[12] = probe aLefty1 binding on compound microarray – biochemical, small-molecule microarray, 635/667 nm fluorescence, primary screen (AID 1153); conditions: higher = more signal;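 also: score merges spot fluorescence with signal-to-noise ratio from the scanned slide images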
[13] = plasmodial surface anion channel blockers, osmotic lysis – cell-based, P. falciparum Indochina, OD700, 1 h, primary screen (AID 1154); conditions: P. falciparum Indochina infected RBC osmotic lysis, higher = more signal, called active from +8 up or from −8 down
[14] = plasmodial surface anion channel blockers, osmotic lysis – cell-based, P. falciparum Indochina, OD700, 2 h, primary screen (AID 1155);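 also: lysis reports solute entry through the parasite surface anion channel PSAC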; conditions: P. falciparum Indochina infected erythrocytes, higher = more signal, called active from +8 up or from −8 down
[15] = changes in parasitized red cell lysis, either direction – P. falciparum Indochina, OD700, 3 h, PSAC antagonist project, primary screen (AID 1156); conditions: P. falciparum-infected erythrocytes, osmotic lysis, higher = more signal, called active from +8 up or from −8 down
[16] = plasmodial surface anion channel blockers, osmotic lysis – cell-based, P. falciparum Indochina, OD700, 18 h, primary screen (AID 1157); conditions: P. falciparum Indochina infected erythrocytes, osmotic lysis OD700, 18 h; higher = more signal, called active from +8 up or from −8 down
[17] = S6 kinase pathway phospho-S6 level changes – cell-based, A549, cytoblot, luminescence, serum-stimulated, primary screen (AID 1158); conditions: 5 h, higher = more signal;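 also: serum-stimulated A549 lung adenocarcinoma cells; signal is phosphorylated S6 detected by cytoblot immunostaining with HRP secondary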
[18] = target: NADPH oxidase 2 (Homo sapiens) (UniProt P04839); experiment: compounds shifting NOX2 Amplex Red fluorescence – cell-based, HEK293-NOX2, PMA-stimulated, NOX inhibitor project, primary screen (AID 1159); conditions: 45 min, higher = more signal, called active from +8 up or from −8 down; also: test concentration not given here
NADPH oxidase 2 (Homo sapiens), sequence (P04839 whole entry, looked up): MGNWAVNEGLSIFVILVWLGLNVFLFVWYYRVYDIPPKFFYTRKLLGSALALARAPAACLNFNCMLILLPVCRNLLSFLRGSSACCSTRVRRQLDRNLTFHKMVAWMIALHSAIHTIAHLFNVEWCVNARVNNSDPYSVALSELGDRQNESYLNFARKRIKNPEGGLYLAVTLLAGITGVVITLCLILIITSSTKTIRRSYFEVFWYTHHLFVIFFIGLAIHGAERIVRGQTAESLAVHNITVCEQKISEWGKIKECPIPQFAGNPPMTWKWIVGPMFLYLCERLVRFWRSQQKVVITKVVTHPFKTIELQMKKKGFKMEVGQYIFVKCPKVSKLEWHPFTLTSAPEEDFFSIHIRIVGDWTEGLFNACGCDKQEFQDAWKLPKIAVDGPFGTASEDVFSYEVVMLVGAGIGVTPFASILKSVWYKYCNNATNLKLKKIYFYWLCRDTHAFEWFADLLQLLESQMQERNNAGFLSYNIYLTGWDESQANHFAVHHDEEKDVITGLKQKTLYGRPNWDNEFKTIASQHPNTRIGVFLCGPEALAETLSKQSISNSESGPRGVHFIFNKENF

[19] = target: NADPH oxidase 4 (Homo sapiens) (UniProt Q9NPH5); experiment: compounds shifting NOX4 Amplex Red fluorescence – cell-based, HEK293-NOX4, tetracycline-induced, NOX inhibitor project, primary screen (AID 1160); conditions: HEK293-NOX4, Amplex Red H2O2 fluorescence, 45 min; higher = more signal, called active from +8 up or from −8 down
NADPH oxidase 4 (Homo sapiens), sequence (Q9NPH5 whole entry, looked up): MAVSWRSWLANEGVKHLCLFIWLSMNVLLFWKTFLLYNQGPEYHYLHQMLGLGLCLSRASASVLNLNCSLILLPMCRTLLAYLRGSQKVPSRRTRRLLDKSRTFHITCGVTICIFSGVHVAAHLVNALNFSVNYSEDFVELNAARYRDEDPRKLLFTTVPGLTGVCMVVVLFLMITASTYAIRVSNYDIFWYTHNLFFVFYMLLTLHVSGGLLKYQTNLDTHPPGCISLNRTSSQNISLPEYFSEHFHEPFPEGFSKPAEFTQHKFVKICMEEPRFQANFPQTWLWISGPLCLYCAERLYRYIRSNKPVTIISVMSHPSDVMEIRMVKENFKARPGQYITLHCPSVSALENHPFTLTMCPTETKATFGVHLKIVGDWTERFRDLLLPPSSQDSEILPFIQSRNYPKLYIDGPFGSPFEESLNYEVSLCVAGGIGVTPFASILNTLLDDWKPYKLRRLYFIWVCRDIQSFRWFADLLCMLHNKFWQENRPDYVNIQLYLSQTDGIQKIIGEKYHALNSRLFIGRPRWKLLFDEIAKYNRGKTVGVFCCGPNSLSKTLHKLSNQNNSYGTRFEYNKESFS

[20] = target: NADPH oxidase 5 (Homo sapiens) (UniProt Q96PH1); experiment: compounds shifting NOX5 Amplex Red fluorescence – cell-based, HEK293-NOX5, NOX inhibitor project, primary screen (AID 1161); conditions: HEK293-NOX5, ionomycin, 45 min, higher = more signal
NADPH oxidase 5 (Homo sapiens), sequence (Q96PH1 whole entry, looked up): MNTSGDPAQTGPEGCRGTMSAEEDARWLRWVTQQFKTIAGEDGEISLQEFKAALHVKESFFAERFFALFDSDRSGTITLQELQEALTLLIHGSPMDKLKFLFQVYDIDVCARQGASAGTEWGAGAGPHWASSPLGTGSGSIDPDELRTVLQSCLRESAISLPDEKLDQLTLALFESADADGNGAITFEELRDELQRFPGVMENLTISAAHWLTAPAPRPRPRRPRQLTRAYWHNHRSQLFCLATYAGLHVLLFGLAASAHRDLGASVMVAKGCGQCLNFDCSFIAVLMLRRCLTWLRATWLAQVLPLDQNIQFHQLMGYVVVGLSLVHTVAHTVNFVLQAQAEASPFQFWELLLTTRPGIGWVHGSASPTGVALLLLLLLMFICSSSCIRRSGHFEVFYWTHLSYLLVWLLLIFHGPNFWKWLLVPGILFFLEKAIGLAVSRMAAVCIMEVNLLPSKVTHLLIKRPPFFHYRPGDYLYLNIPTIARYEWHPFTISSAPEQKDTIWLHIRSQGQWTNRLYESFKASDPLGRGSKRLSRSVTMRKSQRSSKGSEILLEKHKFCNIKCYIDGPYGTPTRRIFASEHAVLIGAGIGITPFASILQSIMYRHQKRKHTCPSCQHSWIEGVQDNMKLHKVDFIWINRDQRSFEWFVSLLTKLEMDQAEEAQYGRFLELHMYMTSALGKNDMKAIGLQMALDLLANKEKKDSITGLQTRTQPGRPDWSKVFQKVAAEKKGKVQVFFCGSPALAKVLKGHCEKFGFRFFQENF

SMILES: CCN(CC)c1ccc(N2CC=CC34O[C@@H]5C=CCOC(=O)[C@@H]5[C@H]3C(=O)N(CCCO)[C@@H]4C2=O)cc1 (stereo not given in full)
- composite z-score [1]: -0.121
- z-score [2]: -2.34 (inactive)
- z-score [3]: -0.527 (inactive)
- z-score [4]: -0.228 (inactive)
- z-score [5]: -0.905 (inactive)
- composite z-score [6]: -1.39
- composite z-score [7]: -0.128
- composite z-score (Torsin-1A (Homo sapiens) [8]): 0.0507
- composite z-score (Torsin-1A (Homo sapiens) [9]): 2.46
- composite z-score [10]: -0.0981
- z-score [11]: 1.33 (inactive)
- composite z-score [12]: 0.027
- z-score [13]: 0.246 (inactive)
- z-score [14]: -0.655 (inactive)
- z-score [15]: 0.649 (inactive)
- z-score [16]: -1.36 (inactive)
- z-score [17]: 4.3
- z-score [18]: -0.0266 (inactive)
- z-score [19]: -0.497 (inactive)
- z-score [20]: 0.785

SMILES: COCCCNC(=O)[C@@H]1c2ccccc2C(=O)N(C2CCCCC2)[C@H]1c1ccc(CO)cc1
- composite z-score [1]: -0.384
- z-score [2]: -4.86 (inactive)
- z-score [3]: -0.303 (inactive)
- z-score [4]: -0.385 (inactive)
- z-score [5]: 0.656 (inactive)
- composite z-score [6]: -0.59
- composite z-score [7]: -0.0963
- composite z-score (Torsin-1A (Homo sapiens) [8]): 0.691
- composite z-score (Torsin-1A (Homo sapiens) [9]): -1.51
- composite z-score [10]: -0.759
- z-score [11]: 0.416 (inactive)
- composite z-score [12]: 0.0839
- z-score [13]: 0.794 (inactive)
- z-score [14]: -0.0928 (inactive)
- z-score [15]: 0.65 (inactive)
- z-score [16]: -0.51 (inactive)
- z-score [17]: 2.35
- z-score [18]: 0.422 (inactive)
- z-score [19]: -1.61 (inactive)
- z-score [20]: -0.915

SMILES: NCCCC[C@@H]1NC(=O)[C@H]2C[C@@H](C(=O)NCc3ccc(F)cc3)[C@@H](c3cccc(OCCO)c3)N2C1=O
- composite z-score [1]: 0.334
- z-score [2]: -0.262 (inactive)
- z-score [3]: -0.862 (inactive)
- z-score [4]: 0.0084 (inactive)
- z-score [5]: -0.583 (inactive)
- composite z-score [6]: -0.0648
- composite z-score [7]: 0.122
- composite z-score (Torsin-1A (Homo sapiens) [8]): 0.608
- composite z-score (Torsin-1A (Homo sapiens) [9]): 1.48
- composite z-score [10]: 2.07
- z-score [11]: -0.405 (inactive)
- composite z-score [12]: 0.254
- z-score [13]: -0.591 (inactive)
- z-score [14]: 0.157 (inactive)
- z-score [15]: -0.805 (inactive)
- z-score [16]: 0.274 (inactive)
- z-score [17]: -0.325
- z-score [18]: 1.88 (inactive)
- z-score [19]: 0.647 (inactive)
- z-score [20]: 0.582

SMILES: C[N+](C)(C)CCCCCCNC(=O)[C@H]1C[C@H]2C(=O)NCC(=O)N2[C@H]1c1cccc(OCCO)c1
- composite z-score [1]: -0.196
- z-score [2]: -0.103 (inactive)
- z-score [3]: 0.052 (inactive)
- z-score [4]: -0.675 (inactive)
- z-score [5]: -0.487 (inactive)
- composite z-score [6]: -0.518
- composite z-score [7]: -0.14
- composite z-score (Torsin-1A (Homo sapiens) [8]): 1.1
- composite z-score (Torsin-1A (Homo sapiens) [9]): 0.781
- composite z-score [10]: 2.17
- z-score [11]: -0.191 (inactive)
- composite z-score [12]: -0.259
- z-score [13]: 2.76 (inactive)
- z-score [14]: 0.462 (inactive)
- z-score [15]: -1.36 (inactive)
- z-score [16]: 0.179 (inactive)
- z-score [17]: 0.142
- z-score [18]: 0.752 (inactive)
- z-score [19]: 1.12 (inactive)
- z-score [20]: 1.24

SMILES: C=C(CCCC)/C(=C/C[C@H](OC(C)=O)c1cccc(OCCO)c1)c1cc(C(=O)OC)ccc1OC
- composite z-score [1]: -0.229
- z-score [2]: -0.845 (inactive)
- z-score [3]: 0.0689 (inactive)
- z-score [4]: 12.1 (active)
- z-score [5]: -0.834 (inactive)
- composite z-score [6]: -0.77
- composite z-score [7]: -0.0059
- composite z-score (Torsin-1A (Homo sapiens) [8]): -0.552
- composite z-score (Torsin-1A (Homo sapiens) [9]): -0.426
- composite z-score [10]: 0.454
- z-score [11]: 1.19 (inactive)
- composite z-score [12]: -0.007
- z-score [13]: 21 (active)
- z-score [14]: 3.75 (inactive)
- z-score [15]: 2.43 (inactive)
- z-score [16]: 1.21 (inactive)
- z-score [17]: -0.377
- z-score [18]: 1.39 (inactive)
- z-score [19]: 1.02 (inactive)
- z-score [20]: -0.963

SMILES: CN(C)CCCCNC(=O)[C@H]1C[C@H]2C(=O)N[C@@H](Cc3ccccc3)C(=O)N2[C@H]1c1cccc(OCCO)c1
- composite z-score [1]: -0.113
- z-score [2]: -0.307 (inactive)
- z-score [3]: -0.584 (inactive)
- z-score [4]: -1.07 (inactive)
- z-score [5]: -1.16 (inactive)
- composite z-score [6]: -0.203
- composite z-score [7]: -0.128
- composite z-score (Torsin-1A (Homo sapiens) [8]): -0.163
- composite z-score (Torsin-1A (Homo sapiens) [9]): 0.59
- composite z-score [10]: 0.878
- z-score [11]: 2.11 (inactive)
- composite z-score [12]: 0.0751
- z-score [13]: 2.68 (inactive)
- z-score [14]: -0.546 (inactive)
- z-score [15]: -0.282 (inactive)
- z-score [16]: -1.43 (inactive)
- z-score [17]: 0.331
- z-score [18]: 0.693 (inactive)
- z-score [19]: 0.863 (inactive)
- z-score [20]: 1.43

SMILES: CO[C@H]1O[C@H](CO)[C@@H](OC(=O)Nc2ccc(C(F)(F)F)cc2)[C@H](OC(=O)Nc2ccccc2-c2ccccc2)[C@H]1OC(=O)Nc1ccccc1-c1ccccc1
- composite z-score [1]: 0.856
- z-score [2]: -6.09 (inactive)
- z-score [3]: 0.435 (inactive)
- z-score [4]: 0.447 (inactive)
- z-score [5]: -0.747 (inactive)
- composite z-score [6]: 0.967
- composite z-score [7]: 0.0504
- composite z-score (Torsin-1A (Homo sapiens) [8]): 0.276
- composite z-score (Torsin-1A (Homo sapiens) [9]): 0.263
- composite z-score [10]: 1.61
- z-score [11]: -1.16 (inactive)
- composite z-score [12]: 0.398
- z-score [13]: 3.1 (inactive)
- z-score [14]: 1.18 (inactive)
- z-score [15]: -2.21 (inactive)
- z-score [16]: 1.16 (inactive)
- z-score [17]: -0.413
- z-score [18]: -3.25 (inactive)
- z-score [19]: -1.07 (inactive)
- z-score [20]: -0.439

SMILES: CC(C)(C)OC(=O)CC[C@]1(C(N)=O)N=C(c2ccc(OCCCO)cc2)O[C@H]1c1ccccc1CN=[N+]=[N-]
- composite z-score [1]: 0.602
- z-score [2]: 0.268 (inactive)
- z-score [3]: 0.201 (inactive)
- z-score [4]: 1.04 (inactive)
- z-score [5]: -0.671 (inactive)
- composite z-score [6]: 2
- composite z-score [7]: 0.355
- composite z-score (Torsin-1A (Homo sapiens) [8]): 1.57
- composite z-score (Torsin-1A (Homo sapiens) [9]): 1.1
- composite z-score [10]: -0.336
- z-score [11]: 0.434 (inactive)
- composite z-score [12]: 0.5
- z-score [13]: 21.6 (active)
- z-score [14]: 5.64 (inactive)
- z-score [15]: -0.173 (inactive)
- z-score [16]: 0.223 (inactive)
- z-score [17]: 0.0054
- z-score [18]: 0.709 (inactive)
- z-score [19]: -0.508 (inactive)
- z-score [20]: 1.26
